The list is not random: actives were taken first. Their share in the collection is about 2%.
Yp Topo-I inh: blocks Yersinia pestis topoisomerase I activity | Y. pestis Topo-I cleavage product accumulation, plate reader | AID 504884 | activity, % at 10 µM | 0.064% of 360,000 active; in the data active = activity above about 50%, passing the limit was not always enough
PrP UTR inh: inhibition of PrP 5' UTR reporter expression; cell-based PrP 5' UTR mRNA reporter, plate reader; inhibition, % (test concentration not listed); 0.35% of 340,000 active; AID 488862; in the data active = inhibition above about 52%; also: 0 = median of the neutral control wells
CCHF vOTU inh: CCHFV vOTU protease inhibition; 0.55% of 370,000 active; AID 651958; inhibition, % at 11.5 µM; Pep-AMC fluorescence; in the data active = inhibition above about 30%; also: 0% = vehicle wells with enzyme and 100% = no enzyme wells
PfHsp40 rescue: rescue of PfHsp40-mediated yeast toxicity | S. cerevisiae expressing PfHsp40, growth rescue, ATP luminescence | growth rescue, % at 12.5 µM | 0.68% of 340,000 active | AID 504582; in the data active = growth rescue above about 28%, passing the limit was not always enough;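 also: yeast W303a lacking pdr1 and pdr3 grown in galactose medium; growth measured after three days at 30 °C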
PrPC TRFRET: cell surface PrPC inhibition, primary TR-FRET screen; TR-FRET read-out; 0.43% of 370,000 active; P04156; inhibition, % at 13.8 µM; in the data active = inhibition above about 24%; also: 0% = median of the test wells and 100% = reference compound wells
BJeLR viability: kills HRASV12-expressing BJeLR cells; BJeLR (HRASV12) viability, CellTiter-Glo ATP luminescence, 48 h; inhibition, % (test concentration not listed); 0.17% of 300,000 active; AID 1554; in the data active = inhibition above about 50%
* hit, by the source's call; . = not tested or not shown.

SMILES	Yp Topo-I inh	PrP UTR inh	CCHF vOTU inh	PfHsp40 rescue	PrPC TRFRET	BJeLR viability
COC(CNC(=O)[C@H](Cc1ccccc1)NC1(C(=O)NC2CCCCC2)CCCC1)OC	.	.	.	.	5.5	.
O=C(CCCCCCCCCCC(=O)NCc1cccnc1)NCc1cccnc1	-3.6	-61.0	1.7	-0.7	12.0	74.3*
Cc1c(N2C(=O)c3ccccc3C2(O)c2ccccc2)c(=O)n(-c2ccccc2)n1C (stereo not drawn)	3.1	2.0	-8.7	-1.5	2.6	1.3
COc1ccc(CNc2ncnc3sccc23)cc1	5.0	0.1	-13.3	865.3*	12.6	7.3
CC(=O)OC[C@H]1O[C@H](C#Cc2ccc(C(C)(C)C)cc2)C=C[C@H]1OC(=O)Nc1ccccc1	.	.	13.4	.	-0.7	.
O=C(Nc1ncc([N+](=O)[O-])s1)c1ccc2c(c1)OCO2	-2.2	68.9*	7.0	-3.7	-15.3	34.2
COC(=O)Cc1nnn2c1[C@@H](C)[C@@H](c1ccccc1Br)OC[C@@H]2c1ccccc1	.	.	-2.4	.	-5.1	.
Cc1cc(-c2cc(C)c(N)cc2C)c(C)cc1N	-0.5	-24.4	-8.0	-0.9	6.0	.
O=C(O)c1cccc2c3c([nH]c12)CCCC3	-6.4	-17.1	3.5	127.8*	-3.4	2.9
Cn1c(N)c(S(=O)(=O)NCc2ccccc2)c(=O)n(C)c1=O	3.1	-21.9	9.4	-1.2	2.0	4.7
CC12CCC(O)CC1CCC1C2CCC2(C)C(C3=CC(=O)OC3)C(O)CC12O (stereo not drawn)	-1.5	0.2	0.6	0.7	7.7	.
CCOc1cccc(-c2nn3c(-c4cccc(C)c4)nnc3s2)c1	.	.	13.2	.	0.2	.
NC(=O)C1CCN(C(=S)c2ccc(-c3ccc(Br)cc3)o2)CC1	2.9	-35.5	-3.7	-1.8	-6.3	5.8
S=C(Nc1cccc(Cl)c1)Nc1cccc2cnccc12	4.9	-9.1	.	31.4*	.	.
CC1=NN(c2cccc([N+](=O)[O-])c2)C(=O)C1	-12.1	1.9	12.8	0.3	-9.7	-2.7
CC(=O)Nc1nc(C)c(C(C)=O)s1	3.4	-12.6	4.7	-1.1	6.7	0.6
O=C(c1ccc(N2CCN(C(=O)c3ccccc3Br)CC2)cc1)c1cccc(F)c1	29.1	8.7	14.0	34.4*	5.9	4.5
[O-]C(=C(C(=S)Nc1cccc2ccccc12)[n+]1ccccc1)c1ccc2c(c1)OCCO2	-9.5	-11.5	.	35.1*	.	.
C=CCNC(=S)N/N=C/c1ccc(-c2ccc(Br)cc2)o1	9.9	3.3	16.9	-0.4	-0.8	-15.9
COC(=O)[C@]12C[C@H](CC(=O)NCCC(C)C)C(=O)N(Cc3ccco3)C1=C[C@H](C1CCCC1)O[C@@H]2C	.	.	19.1	.	-5.7	.
O=C(OCc1ccccc1)c1ccc(NCc2cc(O)ccc2O)cc1	-17.6	-22.1	1.3	1.3	46.1*	.
CCOC(=O)C(NCc1ccc2c(c1)OCO2)(NC(=O)c1ccccc1)C(F)(F)F (stereo not drawn)	4.0	-22.3	11.1	44.8*	-0.1	-6.7
COc1ccc2[nH]c(=O)c(CN(Cc3cccnc3)C(=O)Nc3ccccc3)cc2c1	9.7	-7.5	-0.3	287.8*	1.1	6.0
COC(=O)C1=C(C)N(C)C(=NCc2ccc(C(F)(F)F)cc2)NC1c1cccc(Cl)c1 (stereo not drawn)	.	.	20.5	.	-8.8	.
O=C(c1cnc2ccc3ccccc3c2c1)c1cc(F)ccc1O	13.2	-23.6	-9.1	83.6*	-11.4	-1.6
SMILES	Yp Topo-I inh	PrP UTR inh	CCHF vOTU inh	PfHsp40 rescue	PrPC TRFRET	BJeLR viability
CCCCC/C=C/C1=CC(=O)C[C@H](c2ccc3c(c2)OCO3)C1	62.8*	-12.5	7.8	3.5	4.5	.
CCOC(=O)c1ccc(N2C(=O)CC(N3CCC(O)(c4ccc(Cl)cc4)CC3)C2=O)cc1 (stereo not drawn)	13.4	-2.9	14.6	534.4*	9.0	2.1
CCOc1ccc(-c2cc(C(C)=O)c3n(c2=O)CCC3)cc1	.	.	-5.0	.	-2.8	.
O=C(Nc1c(-c2ccccc2)nc2ncccn12)c1ccccc1	.	.	-8.0	.	-8.1	.
O=c1c2c([nH]c3ccccc13)CCCC2	-0.5	-9.8	-4.5	0.5	3.9	4.5
CCOc1ccc2[nH]c(=O)c(CN(Cc3cccnc3)C(=O)Nc3ccccc3OC)cc2c1	20.9	-19.0	-0.6	-1.4	-2.9	-3.3
COC(=O)[C@]12CCCCC=C1N(Cc1ccc(OC)cc1)C(=O)[C@@H]2CC(=O)N1CCCC1	.	.	4.5	.	-6.9	.
CCCOc1ccc(C(=O)N2CCC(Oc3cccnc3)CC2)cc1	.	.	-7.2	.	4.1	.
Cc1ccc(CN2C(=O)/C(=C\c3ccc(C(=O)NCc4cccnc4)cc3)Oc3ccccc32)cc1	.	.	2.2	.	4.2	113.4*
CC/C=C\[C@H](O)[C@H](O)C1=C(C)C(=O)[C@]2(O1)C(=O)N[C@@](OC)(C(=O)c1ccccc1)[C@@H]2O	.	.	1.9	.	-5.1	.
CCCCC(=O)NC(c1ccc(N(CC)CC)cc1)c1ccc2cccnc2c1O (stereo not drawn)	4.3	37.4	1.8	128.9*	6.1	48.1
CCn1c(-c2cc(-c3ccc(OC(C)C)cc3)nc3ccccc23)n[nH]c1=S	8.5	-68.1	.	-0.6	.	-1.6
COc1ccc(C(=O)On2c(-c3ccc(Br)cc3)nc3ccccc3c2=O)cc1	11.3	-16.2	1.2	375.0*	-5.3	-1.6
Cc1cc(C)c(S(=O)(=O)N2CCC(C(=O)NCc3ccncc3)CC2)c(C)c1	18.1	-13.5	-2.0	-0.4	-1.8	-12.7
O=C1c2ccccc2C(O)(c2ccccc2)N1c1ccc([N+](=O)[O-])cc1Cl (stereo not drawn)	-2.4	-14.5	5.1	204.5*	-4.1	.
O=C(Nc1ccc(Cl)cn1)c1cccc(S(=O)(=O)N2CCCCC2)c1	16.1	-12.2	-11.4	70.4*	1.2	-14.1
O=S(=O)(/C=C/c1ccccc1)NC1CCCCCCC1	20.8	-12.4	11.1	69.6*	1.9	-4.3
CCOC(=O)CC(=O)CSc1nc2c(sc(=S)n2-c2ccccc2)c(=O)[nH]1	1.6	-14.2	7.2	0.6	-2.7	0.1
Cc1ccc2[nH]cc(C(=O)CCl)c2c1	-4.4	-45.9	-1.9	1.6	1.9	53.9*
CC(C)C[C@H](NC(=O)C1CC1)C(=O)N1CCC[C@H]1C(=O)NCc1ccccc1	.	.	-8.7	.	-2.0	.
CC1(Cc2cc(Cl)ccc2C(F)(F)F)C(=O)Nc2ccc(-c3ccc(F)c(Cl)c3)cc21 (stereo not drawn)	-4.7	.	20.4	.	3.1	.
CCNC(=S)NNC(=O)c1cc(-c2cccc(OC)c2)nc2ccccc12	0.6	-30.3	-6.8	0.2	-2.5	10.4
Cc1csc2nc(O)c(C(=O)NCCCc3ccccc3)c(=O)n12	26.4	-10.5	-0.4	288.8*	1.5	5.7
